Some structures have more than one record in an assay (separate samples or runs), and their calls can disagree. Calls of active or inactive are those of the source. Calls follow the shape of the full dose curve.
Conditions: Ebola virus entry assay, green fluorescence channel

| Structure (SMILES) | AC50 | outcome |
| --- | --- | --- |
| C[C@]12CC[C@@H]3c4ccc(O)cc4C[C@@H](CCCCCCCCCS(=O)CCCC(F)(F)C(F)(F)F)[C@H]3[C@@H]1CC[C@@H]2O (stereo partly specified) | 3060 nM (active) | – |
| CC/C(=C(\c1ccccc1)c1ccc(OCCN(C)C)cc1)c1ccccc1 | 1530 nM (active) | inactive |
| CO[C@H]1C[C@@H]2CC[C@@H](C)[C@@](O)(O2)C(=O)C(=O)N2CCCC[C@@H]2C(=O)O[C@H]([C@@H](C)C[C@@H]2CC[C@H](O)[C@H](OC)C2)CC(=O)[C@H](C)C=C(C)[C@@H](O)[C@@H](OC)C(=O)[C@H](C)C[C@H](C)C=CC=CC=C1C | 17700 nM (active) | – |
| CC[C@]1(O)C[C@H]2CN(CCc3c([nH]c4ccccc34)[C@@](C(=O)OC)(c3cc4c(cc3OC)N(C=O)[C@H]3[C@@](O)(C(=O)OC)[C@H](OC(C)=O)[C@]5(CC)C=CCN6CC[C@]43[C@@H]65)C2)C1 | 217 nM (active) | – |
| CN1[C@@H]2CC[C@H]1CC(OC(c1ccccc1)c1ccccc1)C2 (stereo partly specified) | 3060 nM (active) | – |
| COc1cccc2c1C(=O)c1c(O)c3c(c(O)c1C2=O)C[C@@](O)(C(C)=O)C[C@H]3O[C@H]1C[C@H](N)[C@H](O)[C@H](C)O1 | – | inactive |
| CCCCc1oc2ccc(NS(C)(=O)=O)cc2c1C(=O)c1ccc(OCCCN(CCCC)CCCC)cc1 | – | inactive |
| CC[C@]1(O)C[C@@H]2CN(CCc3c([nH]c4ccccc34)[C@@](C(=O)OC)(c3cc4c(cc3OC)N(C)[C@H]3[C@@](O)(C(=O)OC)[C@H](OC(C)=O)[C@]5(CC)C=CCN6CC[C@]43[C@@H]65)C2)C1 | 137 nM (active) | – |
| CCC1=C[C@@H]2CN(C1)Cc1c([nH]c3ccccc13)[C@@](C(=O)OC)(c1cc3c(cc1OC)N(C)[C@H]1[C@@](O)(C(=O)OC)[C@H](OC(C)=O)[C@]4(CC)C=CCN5CC[C@]31[C@@H]54)C2 | 109 nM (active) | – |
| CCCNCC(O)COc1ccccc1C(=O)CCc1ccccc1 (stereo unspecified) | – | inactive |
| CC[C@H]1OC(=O)[C@H](C)[C@@H](O[C@H]2C[C@@](C)(OC)[C@@H](O)[C@H](C)O2)[C@H](C)[C@@H](O[C@@H]2O[C@H](C)C[C@H](N(C)C)[C@@H]2O)[C@](C)(O)C[C@@H](C)CN(C)[C@H](C)[C@@H](O)[C@]1(C)O | 7690 nM (active) | – |
| COc1cc2c(c(OC)c1OC)-c1ccc(OC)c(=O)cc1[C@@H](NC(C)=O)CC2 | 96.8 nM (active) | – |
| CCCSc1ccc2nc(NC(=O)OC)[nH]c2c1 | – | inactive |
| CN(C)CCCN1c2ccccc2CCc2ccc(Cl)cc21 | 7690 nM (active) | – |
| CC[C@H]1OC(=O)[C@H](C)[C@@H](O[C@H]2C[C@@](C)(OC)[C@@H](O)[C@H](C)O2)C(C)[C@@H](O[C@@H]2O[C@H](C)C[C@H](N(C)C)[C@@H]2O)[C@](C)(OC)C[C@@H](C)C(=O)[C@H](C)[C@@H](O)[C@]1(C)O (stereo partly specified) | 5440 nM (active) | – |
| CCN(CC)CCNC(=O)c1c(C)[nH]c(/C=C2\C(=O)Nc3ccc(F)cc32)c1C | – | inactive |
| COC(=O)Nc1nc2ccc(C(=O)c3cccs3)cc2[nH]1 | 685 nM (active) | – |
| CNCCCC12CCC(c3ccccc31)c1ccccc12 | 6850 nM (active) | – |
| CN1CCN(CCCN2c3ccccc3Sc3ccc(C(F)(F)F)cc32)CC1 | – | inactive |
| CO[C@H]1C[C@@H]2CC[C@@H](C)[C@@](O)(O2)C(=O)C(=O)N2CCCC[C@@H]2C(=O)O[C@H]([C@H](C)C[C@@H]2CC[C@H](OCCO)[C@H](OC)C2)CC(=O)[C@H](C)C=C(C)[C@@H](O)[C@@H](OC)C(=O)[C@H](C)C[C@H](C)C=CC=CC=C1C | – | inactive |
| CN1CCC[C@@H]1CCO[C@](C)(c1ccccc1)c1ccc(Cl)cc1 | 1930 nM (active) | – |
| C[C@@H]1O[C@@H](O[C@H]2CC[C@@]3(C)[C@H](CC[C@@H]4[C@H]3C[C@@H](O)[C@]3(C)[C@@H](C5=CC(=O)OC5)CC[C@]43O)C2)C[C@H](O)[C@@H]1O[C@H]1C[C@H](O)[C@H](O[C@H]2C[C@H](O)[C@@H](O)[C@@H](C)O2)[C@H](C)O1 (stereo in doubt) | 112 nM (active) | – |
| Cc1nnc(C(C)C)n1C1C[C@H]2CC[C@@H](C1)N2CC[C@H](NC(=O)C1CCC(F)(F)CC1)c1ccccc1 (stereo partly specified) | – | inactive |
| CN(C)CCOc1ccc(/C(=C(/CCCl)c2ccccc2)c2ccccc2)cc1 | 1930 nM (active) | – |
| COC(=O)Nc1nc2ccc(C(=O)c3ccccc3)cc2[nH]1 | 6110 nM (active) | – |
